Data as given in PubChem BioAssay AID518 (Sanford-Burnham Center for Chemical Genomics, 2006).
Screen size: about 64,000 compounds; about 55 (0.09%) were called active. No rule for the calls is given here. These entries were drawn from the full list.

Target: Alkaline phosphatase, tissue-nonspecific isozyme (Homo sapiens) (UniProt P05186)
Experiment: human TNAP enzyme inhibitors, biochemical, luminescent (AID 518);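 also: plate controls were vehicle for no effect and reference inhibitor for full effect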
Conditions: purified TNAP enzyme, luminescent substrate readout; at 20 µM; active compounds read high

Sequence of Alkaline phosphatase, tissue-nonspecific isozyme (Homo sapiens) (P05186 whole entry, looked up): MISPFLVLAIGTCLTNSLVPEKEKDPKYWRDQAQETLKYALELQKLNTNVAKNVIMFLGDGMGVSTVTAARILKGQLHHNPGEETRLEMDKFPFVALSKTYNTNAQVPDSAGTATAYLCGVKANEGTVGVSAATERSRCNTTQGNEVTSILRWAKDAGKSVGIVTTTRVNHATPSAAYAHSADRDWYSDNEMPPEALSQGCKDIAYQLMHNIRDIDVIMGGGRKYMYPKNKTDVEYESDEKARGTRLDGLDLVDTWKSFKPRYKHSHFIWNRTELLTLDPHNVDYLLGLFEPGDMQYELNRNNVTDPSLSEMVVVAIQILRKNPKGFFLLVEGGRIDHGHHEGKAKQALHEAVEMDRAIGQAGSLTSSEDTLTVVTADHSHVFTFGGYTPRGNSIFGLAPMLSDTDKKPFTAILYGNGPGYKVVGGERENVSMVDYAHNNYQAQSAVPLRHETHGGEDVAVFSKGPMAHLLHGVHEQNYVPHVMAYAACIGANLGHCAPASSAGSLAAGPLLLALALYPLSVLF

inhibition, inactive:
CCN1C(=O)OC2(CCCCC2)C1(C)O (stereo not drawn) 13%
O=C(NCCN1CCOCC1)c1cc2ccccc2o1 9.4%
Cc1cc2c(c(Sc3ccccc3)n1)C(=O)OC2 7.5%
O=C(N1CCOCC1)N1CCN(CC(O)COc2ccc3ccccc3c2)CC1 (stereo not drawn) 16.3%
Cn1c2ccccc2c2nnc(SCN3C(=O)c4ccccc4C3=O)nc21 8.4%
Cc1cc(C(=O)OCC(=O)Nc2nc(-c3ccccc3)cs2)c(C)o1 1.4%
O=c1c2ccccc2nc2n1CCCS2 4.5%
COc1cc2[nH]c3c(N4CCN(c5ccc(Cl)cc5)CC4)ncnc3c2cc1OC 5.3%
O=C(CCC(=O)c1ccc(F)cc1)OC1CCOC1=O (stereo not drawn) 6.6%
COc1ccccc1N1CCN(C(=O)CSc2ccc3c(C)cc(C)nc3n2)CC1 10.2%
Oc1ccccc1Oc1ncc(Br)c(N2CCOCC2)n1 -1.3%
C/C(N)=C(/C#N)C(=O)CSc1ncnc2ccccc12 5.5%
COc1ccccc1-c1nc(SCC(=O)O)n[nH]1 4.7%
Cc1nc2sc(C(c3cccc(F)c3)N3CCCC(C)C3)c(O)n2n1 (stereo not drawn) 5.8%
COc1ccc(OC)c2c1CCC2=O 8.1%
CN(CCCNC(=O)C1CCC(=O)N1Cc1ccc(F)cc1)c1ccccc1 (stereo not drawn) 1.1%
Cc1cc(C(=O)NCCN2CCN(c3cccc(Cl)c3)CC2)n(-c2ccccc2)n1 10.8%
CCc1c(C)[nH]c2ccc(C)cc2c1=O 7.8%
CCCCn1c(NCCN(C)C)nc2c1c(=O)[nH]c(=O)n2C -1%
O=C(CSc1oc(-c2ccccc2)nc1S(=O)(=O)c1ccc(F)cc1)NCC1CCCO1 (stereo not drawn) 1.7%
O=C(COc1ccc(S(=O)(=O)N2CCOCC2)cc1)Nc1ccc2c(c1)OCCO2 -6.1%
C=CCN1C(=O)C(O)(CC(=O)c2ccccc2)c2ccccc21 (stereo not drawn) 7.7%
CN(C)c1oc(-c2ccc(OCc3ccc(Cl)cc3)cc2)nc1C#N 5.2%
O=C(c1ccc(CNS(=O)(=O)c2cccc(C(F)(F)F)c2)cc1)N1CCOCC1 19.5%
CCn1cnc2sc(C(=O)N3CCN(Cc4ccc5c(c4)OCO5)CC3)c(C)c2c1=O 0.3%
c1ccc(N2CCN(C3CCSC3)CC2)cc1 (stereo not drawn) 13.5%
COCCNc1ncnc2nc[nH]c12 8.7%
CCOCCCNC(=O)C(c1ccc(C)cc1)N1CCOCC1 (stereo not drawn) -1%
CS(=O)(=O)N(CC(=O)NCc1ccc2c(c1)OCO2)c1ccc(Cl)cc1 6.8%
CCOc1ccc(CNc2ccc3c(c2)ncn3C)cc1 16.9%
Cc1nccn1CCC(=O)O 5.3%
CCc1ccccc1N1C(=O)C2CC(C)=C(C)CC2C1=O (stereo not drawn) 5.3%
Cc1cc(C(=O)NC(C)c2ccncc2)cs1 (stereo not drawn) 3.5%
Cc1ccc(S(=O)(=O)Cn2nnnc2C(c2ccc(F)cc2)N2CCCCC2)cc1 (stereo not drawn) 3.5%
CCCCCC(=O)N1CCN(CCN=CC2=C(O)CC(c3ccco3)CC2=O)CC1 (stereo not drawn) 8%
O=C(NCCN1CCOCC1)C1CCN(c2nc3ccccc3o2)CC1 7.3%
CCCc1ccc(S(=O)(=O)NCCc2ccncc2)cc1 10.5%
CCc1ccc2[nH]c(=O)c(C(c3nnnn3CC3CCCO3)N3CCCc4ccccc43)cc2c1 (stereo not drawn) 19.5%
COc1cc(C2C3CN(C)CC=C3C(C#N)=C(N)C2(C#N)C#N)ccc1OC(C)C (stereo not drawn) -0.1%
CC1c2nc3ccccc3n2C(CC(=O)NCc2ccccn2)C(=O)N1Cc1ccccc1 (stereo not drawn) 12.3%
Cc1onc(-c2c(F)cccc2Cl)c1C(=O)Nc1cccc2nsnc12 13.1%
COc1cc(C)nc(OCCNC(=O)COc2ccc(Cl)cc2Cl)n1 13.3%
COc1ccc(CNS(=O)(=O)c2ccc(C3CNC(=O)C3)cc2)cc1 (stereo not drawn) 8.2%
O=C(CSc1nnc2scc(-c3ccccc3)n12)N1CCCc2ccccc21 5.3%
C=CCOc1ccccc1C1C2=C(CC(C)(C)CC2=O)Nc2c1c(=O)n(C)c(=O)n2C (stereo not drawn) 4.4%
COC(=O)N(C)CCCC1(C)C(=O)N(C)c2ccc(O)cc21 (stereo not drawn) 8.6%
c1ccc(CSc2nncn2-c2ccccn2)cc1 17.8%
Cc1ccnc(NS(=O)(=O)c2cccs2)c1 14.5%
CCCc1noc2c1C(c1ccoc1)C(C#N)=C(N)N2 (stereo not drawn) 15.5%
CCN(CC)CCCN1C(=O)C(=O)/C(=C(/O)c2ccc3c(c2)OCCO3)C1c1ccc(C)o1 (stereo not drawn) 6.3%
c1ccc(CCc2nn3c(Cn4cnc5ccccc54)nnc3s2)cc1 10.8%
CCn1c2ccccc2c2nnc(SCC(=O)c3ccccc3)nc21 14.3%
CC(C)(CNS(=O)(=O)c1ccc(F)cc1)CNS(=O)(=O)c1ccc(F)cc1 10.8%
COc1ccc(CN(Cc2cc3cc4c(cc3[nH]c2=O)OCO4)C(=O)NC2CCCCC2)cc1 6.8%
O=C(NCc1ccco1)C(c1ccco1)N(CCc1ccccc1)C(=O)Cn1nnc2ccccc21 (stereo not drawn) 12.6%
Cc1ccc(N2C(=O)C3C(C2=O)C(C(=O)c2ccc(Cl)cc2)N2CCCC32)cc1 (stereo not drawn) 12%
CCOC(=O)c1cccnc1SCC(=O)N(C)c1ccccc1 -1.1%
O=C(Nc1c(Cl)cc(Cl)cc1C(=O)NCC1CCCO1)c1ccco1 (stereo not drawn) 5.4%
COC(=O)c1nc(NC(=O)C(C)C)n[nH]1 5.3%
COc1ccc2c(=O)c3c(=O)n(Cc4ccco4)c(-c4ccc(C)cc4)nc3oc2c1 9.7%
Cc1ccc(OCCn2c(=O)cnc3ccccc32)cc1 3.3%
CC1CCN(S(=O)(=O)c2cccc(C(=O)Nc3ccccn3)c2)CC1 24.3%
CCN1C(=O)C(Cc2nc3ccccc3c(=O)n2C)c2ccccc21 (stereo not drawn) 10.6%
COCc1[nH]nc2c1C(c1ccc(OC)cc1)C(C#N)=C(N)O2 (stereo not drawn) 16.1%
COCc1[nH]nc2c1C(c1ccc(OC)c(OC)c1)C(C#N)=C(N)O2 (stereo not drawn) 7.1%
COc1ccccc1C1C2C(=O)N(c3ccccc3)C(=O)C2ON1c1ccccc1 (stereo not drawn) -0.2%
O=c1[nH]c(-c2ccccc2O)nc2c1CCCC2 8.8%
Cc1ccc(NC(=O)c2cc(-c3ccco3)on2)cc1 8.1%
O=C(CN1CCC(n2nnc3cc(F)ccc32)CC1)Nc1ccccc1N1CCOCC1 6.7%
COc1ccc(S(=O)(=O)Nc2cc(Cl)ccc2OC)cc1 14.2%
O=c1cc(-c2ccccc2)nc2nc(COc3ccccc3)[nH]n12 1.9%
O=C(NCc1ccccc1)c1cc(=O)nc2sc(-c3ccccc3)nn12 9.8%
CCn1c(CNC(=O)c2cccs2)nnc1SCC(=O)NCCc1ccccc1 14%
C=CCN1C(=O)CS/C1=N/c1nccs1 8.1%
O=C1C2C3C=CC(C3)C2C(=O)N1c1n[nH]c(CCc2ccccc2)n1 (stereo not drawn) 36.8%
O=C1c2ccccc2C(=O)N1c1n[nH]c(CCc2ccccc2)n1 22.8%
Cc1ccc(NC(=O)Cn2cnc3c(=O)n(C)c(=O)n(C)c32)c(C)c1 3.9%
CN(C)c1[nH]c(=O)c(C#N)c2c1CCN2Cc1ccccc1 11.1%
CCOc1ccc(C2C(C#N)=C(N)Oc3nc[nH]c(=O)c32)cc1OC (stereo not drawn) 4.4%
O=C(CC(Nc1ccccc1)C(=O)O)c1ccccc1 (stereo not drawn) 15.2%
CCOc1ccc(OCC)c(NS(=O)(=O)c2ccc3c(c2)n(C)c(=O)c(=O)n3C)c1 0.5%
CCOc1ccc(CC(=O)Nc2c(C(N)=O)oc3ccccc23)cc1OCC 5.9%
CCN(CC)C(=O)c1c[nH]c2ccc(S(=O)(=O)Nc3cc(C)cc(C)c3)cc2c1=O 5.8%
CS(=O)(=O)N(CC(=O)NC1CCCCC1)c1cccc(Cl)c1 6.8%
COc1cccc(C(=O)Nc2ccccc2N2CCCC2)c1 9.9%
O=C(Cn1cc2c(n1)CCCCC2)NCc1ccccc1 9.1%
Cc1ccc(NC2CC(=O)N(c3ccc(N4CCCCC4)cc3)C2=O)cc1 (stereo not drawn) 6.6%
COc1ccc(CC(=O)Nc2cccc(-c3nnc(-c4ccccc4)o3)c2)cc1OC 6.4%
O=C(Nc1ccccc1)NC1(C(=O)NCc2ccc3c(c2)OCO3)CCCCC1 -0.2%
COc1cc(C2c3c(oc4c(C)cc(C)cc4c3=O)C(=O)N2Cc2cccnc2)cc(OC)c1OC (stereo not drawn) 4.1%
Cc1ccc(-c2nc(CS(=O)CC(=O)NCc3ccccn3)c(C)o2)cc1 (stereo not drawn) -7.5%
CN(C)/C=N/c1nc2ccc3c(c2s1)CCCC3 12.3%
COc1ccc(N2CCN(CC(=O)Nc3cc4c(cc3C(C)=O)OCO4)CC2)cc1 3.8%
CSc1ccccc1C(=O)NCc1ccc2c(c1)OCO2 7.3%
O=C(Nc1ccccc1)N(C1=NCCCCS1)c1ccccc1 8.3%
C=C(C)Cn1c(SCC(=O)O)nnc1-c1ccc(C(C)(C)C)cc1 10.6%
Nc1c(S(=O)(=O)c2cccc(Cl)c2)c2nc3ccccc3nc2n1/N=C/c1ccc(O)c(O)c1 11.3%
CSC1=C(C#N)C(c2cccs2)CC(=O)N1C (stereo not drawn) 10.5%
